Assay results taken from the supplement of paper PMC10849652.
About 7,900 targets were measured; listed, in parts, are those with a hit and a random draw of the rest. About 0.6% of all pairs of compound and target were hits.

Tests used:
Test in all cases: log2 fold change, soluble protein after heating vs DMSO (PISA); higher = thermal stabilisation; K562 cells, 10 uM, 30 min; active = over 0.2 and 3.5 SD of the protein, either way, in both replicates (recomputed)
[1] = compound: NC(=O)Nc1cc(-c2cccc(F)c2)sc1C(=O)N[C@H]1CCCNC1
Procedure, shortened: (§1)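 Quantification of soluble protein used TMTpro 16plex LC-MS/MS, with channel sums equalised. Samples were the supernatant after 21,000xg for 90 min of pooled aliquots from K562 cells (2×10^6 cells/mL) treated with 10 μM compound for 30 min, heated for 3 min over 48°C-58°C, and extracted in PBS with 0.5% NP-40 at 4°C. Values, from duplicates, describe thermal stability against control samples on a log2 fold-change scale.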

[2] = compound: NC(=O)c1cnc(N[C@@H]2CCCC[C@@H]2N)nc1Nc1cccc(-n2nccn2)c1
Procedure, shortened: as §1

[3] = compound: NC1(c2ccc(-c3nc4ccn5c(=O)[nH]nc5c4cc3-c3ccccc3)cc2)CCC1
Procedure, shortened: as §1

[4] = compound: NCC(=O)Nc1ccc(-n2nc(C(F)(F)F)cc2-c2ccc3c(ccc4ccccc43)c2)cc1
Procedure, shortened: as §1

entinostat = compound: Nc1ccccc1NC(=O)c1ccc(CNC(=O)OCc2cccnc2)cc1 [entinostat]
Procedure, shortened: as §1

vorinostat = compound: O=C(CCCCCCC(=O)Nc1ccccc1)NO [vorinostat]
Procedure, shortened: as §1

citarinostat = compound: O=C(CCCCCCNC(=O)c1cnc(N(c2ccccc2)c2ccccc2Cl)nc1)NO [citarinostat]
Procedure, shortened: as §1

silmitasertib = compound: O=C(O)c1ccc2c(c1)nc(Nc1cccc(Cl)c1)c1ccncc12 [silmitasertib]
Procedure, shortened: as §1

[5] = compound: O=C1NC(=O)C(c2cnc3ccccn23)=C1c1cn2c3c(cc(F)cc13)CN(C(=O)N1CCCCC1)CC2
Procedure, shortened: as §1

[6] = compound: c1cc(OCCN2CCCCC2)cc(-c2n[nH]c3ccc(-c4nnc[nH]4)cc23)c1
Procedure, shortened: as §1

Measured: log2 fold change

IGF2BP2 (UniProt Q9Y6M1)
Sequence of UniProt Q9Y6M1 (Q9Y6M1 whole entry, looked up): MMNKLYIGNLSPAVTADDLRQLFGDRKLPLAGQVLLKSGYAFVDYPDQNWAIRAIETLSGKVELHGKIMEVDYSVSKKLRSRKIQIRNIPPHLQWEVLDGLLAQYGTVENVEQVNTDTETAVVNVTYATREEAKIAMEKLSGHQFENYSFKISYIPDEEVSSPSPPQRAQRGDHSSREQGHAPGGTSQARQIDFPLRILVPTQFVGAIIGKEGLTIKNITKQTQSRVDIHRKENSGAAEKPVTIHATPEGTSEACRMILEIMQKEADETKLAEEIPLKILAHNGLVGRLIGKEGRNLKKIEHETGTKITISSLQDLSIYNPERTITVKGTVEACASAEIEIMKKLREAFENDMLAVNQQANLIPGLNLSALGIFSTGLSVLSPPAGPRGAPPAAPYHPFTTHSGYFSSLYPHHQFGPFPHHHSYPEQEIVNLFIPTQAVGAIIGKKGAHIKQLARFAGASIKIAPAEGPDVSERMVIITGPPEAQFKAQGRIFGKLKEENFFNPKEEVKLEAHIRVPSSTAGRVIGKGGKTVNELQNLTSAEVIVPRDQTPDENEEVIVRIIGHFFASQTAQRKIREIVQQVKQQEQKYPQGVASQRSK
inactive: [1] 0.014 | [2] -0.051 | [3] 0.237 | [4] 0.045 | entinostat 0.015 | vorinostat 0.128 | citarinostat -0.178 | silmitasertib 0.16 | [5] 0.155 | [6] -0.208

GNS (UniProt P15586)
inactive: [1] 0.002 | [2] 0 | [3] -0.109 | [4] 0.01 | entinostat -0.006 | vorinostat -0.036 | citarinostat 0.019 | silmitasertib -0.026 | [5] -0.049 | [6] 0.003

IFRD1 (UniProt O00458)
inactive: [1] -0.035 | [2] -0.275 | [3] -0.058 | [4] -0.009 | entinostat -0.08 | vorinostat -0.25 | citarinostat -0.035 | silmitasertib 0.175 | [5] 0.022 | [6] -0.016

IFT74 (UniProt Q96LB3)
inactive: [1] 0.035 | [2] 0.009 | [3] 0.135 | [4] 0.045 | entinostat -0.091 | vorinostat 0.101 | citarinostat 0.171 | silmitasertib -0.187 | [5] -0.021 | [6] 0.06

GLCCI1 (UniProt Q86VQ1)
Sequence of UniProt Q86VQ1 (Q86VQ1 whole entry, looked up): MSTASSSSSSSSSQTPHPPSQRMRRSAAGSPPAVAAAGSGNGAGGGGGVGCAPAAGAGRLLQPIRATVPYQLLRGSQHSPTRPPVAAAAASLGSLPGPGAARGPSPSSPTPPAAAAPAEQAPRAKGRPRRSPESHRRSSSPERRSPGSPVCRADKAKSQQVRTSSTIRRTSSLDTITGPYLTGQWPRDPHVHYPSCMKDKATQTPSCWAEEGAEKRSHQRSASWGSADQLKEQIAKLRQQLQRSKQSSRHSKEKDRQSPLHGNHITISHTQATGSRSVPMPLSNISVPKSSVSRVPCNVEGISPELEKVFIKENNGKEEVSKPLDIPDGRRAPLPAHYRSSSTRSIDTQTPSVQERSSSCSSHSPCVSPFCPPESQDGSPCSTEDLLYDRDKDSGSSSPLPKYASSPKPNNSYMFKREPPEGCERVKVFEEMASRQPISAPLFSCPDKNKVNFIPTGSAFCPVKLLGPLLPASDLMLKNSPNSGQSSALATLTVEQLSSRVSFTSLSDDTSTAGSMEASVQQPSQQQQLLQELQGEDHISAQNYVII
inactive: [1] -0.12 | [2] 0.03 | [3] -0.024 | [4] 0.102 | entinostat 0.056 | vorinostat 0.158 | citarinostat 0.002 | silmitasertib -0.042 | [5] 0.01 | [6] -0.088

HMGB3 (UniProt O15347)
inactive: [1] 0.025 | [2] 0.153 | [3] 0.143 | [4] 0.136 | entinostat -0.032 | vorinostat -0.044 | citarinostat -0.159 | silmitasertib -0.068 | [5] -0.043 | [6] 0.146

HOMER1 (UniProt Q86YM7)
inactive: [1] 0.058 | [2] 0.007 | [3] -0.014 | [4] 0.032 | entinostat 0.049 | vorinostat 0.059 | citarinostat 0.013 | silmitasertib 0.119 | [5] 0.013 | [6] 0.024

FUCA2 (UniProt Q9BTY2)
active: [3] -0.499 | [6] -0.551
inactive: [1] 0.004 | [2] -0.037 | [4] 0.013 | entinostat -0.03 | vorinostat -0.033 | citarinostat 0.042 | silmitasertib 0.032 | [5] 0.032

GTF2B (UniProt Q00403)
inactive: [1] -0.009 | [2] -0.08 | [3] -0.172 | [4] -0.056 | entinostat 0.047 | vorinostat 0.211 | citarinostat 0.037 | silmitasertib 0.005 | [5] -0.156 | [6] 0.022

GALC (UniProt P54803)
inactive: [1] 0.015 | [2] 0.016 | [3] -0.165 | [4] 0.001 | entinostat -0.012 | vorinostat -0.138 | citarinostat 0.017 | silmitasertib 0.042 | [5] 0 | [6] 0.096

FKBP4 (UniProt Q02790)
inactive: [1] 0.005 | [2] -0.071 | [3] -0.114 | [4] -0.053 | entinostat 0.039 | vorinostat 0.035 | citarinostat 0.072 | silmitasertib 0.01 | [5] -0.02 | [6] -0.029

FNTB (UniProt P49356)
Sequence of UniProt P49356 (P49356 whole entry, looked up): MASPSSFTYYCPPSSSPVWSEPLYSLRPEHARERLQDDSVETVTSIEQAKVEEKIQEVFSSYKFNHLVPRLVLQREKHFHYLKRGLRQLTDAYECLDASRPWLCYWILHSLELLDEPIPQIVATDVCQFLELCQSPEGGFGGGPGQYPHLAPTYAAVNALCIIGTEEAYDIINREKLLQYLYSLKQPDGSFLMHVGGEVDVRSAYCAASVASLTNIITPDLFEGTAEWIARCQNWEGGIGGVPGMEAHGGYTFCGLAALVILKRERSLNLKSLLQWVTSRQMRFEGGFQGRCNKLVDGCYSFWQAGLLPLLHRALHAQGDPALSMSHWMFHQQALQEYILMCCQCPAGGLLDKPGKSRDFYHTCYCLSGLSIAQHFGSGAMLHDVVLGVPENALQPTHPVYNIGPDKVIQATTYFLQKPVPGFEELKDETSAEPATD
inactive: [1] -0.024 | [2] 0.09 | [3] 0.162 | [4] -0.035 | entinostat -0.079 | vorinostat -0.038 | citarinostat 0.054 | silmitasertib -0.019 | [5] 0.048 | [6] 0.002

GLUD2 (UniProt P49448)
inactive: [1] -0.086 | [2] -0.03 | [3] -0.006 | [4] 0.027 | entinostat -0.053 | vorinostat -0.051 | citarinostat -0.07 | silmitasertib -0.136 | [5] -0.008 | [6] -0.017

H1FX (UniProt Q92522)
inactive: [1] 0.248 | [2] 0.165 | [3] 0.153 | [4] 0.118 | entinostat -0.072 | vorinostat 0 | citarinostat -0.122 | silmitasertib 0.078 | [5] 0.227 | [6] -0.12

GDPD1 (UniProt Q8N9F7)
inactive: [1] -0.024 | [2] 0.144 | [3] 0.067 | [4] 0.003 | entinostat -0.011 | vorinostat -0.141 | citarinostat 0.051 | silmitasertib -0.039 | [5] 0.096 | [6] -0.038

FAM91A1 (UniProt Q658Y4)
Sequence of UniProt Q658Y4 (Q658Y4 whole entry, looked up): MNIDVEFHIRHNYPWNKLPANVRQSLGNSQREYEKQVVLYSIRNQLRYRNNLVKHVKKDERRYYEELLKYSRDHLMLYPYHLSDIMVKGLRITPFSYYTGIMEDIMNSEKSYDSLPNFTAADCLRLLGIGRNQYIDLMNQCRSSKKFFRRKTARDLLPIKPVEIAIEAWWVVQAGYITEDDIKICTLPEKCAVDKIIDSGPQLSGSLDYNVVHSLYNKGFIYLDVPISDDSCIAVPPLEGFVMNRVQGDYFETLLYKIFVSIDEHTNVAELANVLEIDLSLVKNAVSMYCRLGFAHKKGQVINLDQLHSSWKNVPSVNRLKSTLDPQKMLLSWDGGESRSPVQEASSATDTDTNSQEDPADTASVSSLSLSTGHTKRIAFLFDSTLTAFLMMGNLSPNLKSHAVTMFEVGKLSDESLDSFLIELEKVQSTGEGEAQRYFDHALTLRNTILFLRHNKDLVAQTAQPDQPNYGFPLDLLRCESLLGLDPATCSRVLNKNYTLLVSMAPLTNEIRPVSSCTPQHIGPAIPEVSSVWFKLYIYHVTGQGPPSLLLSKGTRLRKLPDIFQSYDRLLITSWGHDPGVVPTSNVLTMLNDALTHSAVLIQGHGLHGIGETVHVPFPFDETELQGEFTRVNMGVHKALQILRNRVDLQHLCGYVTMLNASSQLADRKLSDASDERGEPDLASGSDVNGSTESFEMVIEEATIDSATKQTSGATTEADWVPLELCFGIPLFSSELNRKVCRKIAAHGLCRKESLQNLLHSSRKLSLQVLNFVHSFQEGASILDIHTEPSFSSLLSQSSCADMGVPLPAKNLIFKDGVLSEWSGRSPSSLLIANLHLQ
inactive: [1] -0.009 | [2] -0.061 | [3] -0.08 | [4] -0.042 | entinostat -0.003 | vorinostat 0.004 | citarinostat -0.003 | silmitasertib 0.073 | [5] -0.346 | [6] -0.084

HEXB (UniProt P07686)
inactive: [1] 0.003 | [2] -0.051 | [3] -0.145 | [4] -0.034 | entinostat 0.004 | vorinostat -0.042 | citarinostat 0.033 | silmitasertib 0.007 | [5] -0.034 | [6] -0.003

HADHB (UniProt P55084)
inactive: [1] -0.079 | [2] 0.021 | [3] 0.104 | [4] 0.078 | entinostat 0.014 | vorinostat 0 | citarinostat 0.037 | silmitasertib -0.115 | [6] -0.056
active: [5] 0.716

GTF2E2 (UniProt P29084)
Sequence of UniProt P29084 (P29084 whole entry, looked up): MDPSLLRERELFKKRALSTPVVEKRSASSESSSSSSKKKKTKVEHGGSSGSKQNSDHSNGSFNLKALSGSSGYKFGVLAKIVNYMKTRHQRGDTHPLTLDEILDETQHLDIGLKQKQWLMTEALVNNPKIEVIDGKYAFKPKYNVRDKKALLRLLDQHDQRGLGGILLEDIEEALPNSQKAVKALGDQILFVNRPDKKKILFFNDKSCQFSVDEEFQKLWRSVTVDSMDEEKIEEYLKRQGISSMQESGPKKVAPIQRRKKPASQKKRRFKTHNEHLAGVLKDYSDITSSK
inactive: [1] -0.097 | [2] -0.052 | [3] -0.048 | [4] -0.048 | entinostat 0.025 | vorinostat 0.093 | citarinostat 0.093 | silmitasertib 0.085 | [5] 0.054 | [6] -0.067

FOXK1 (UniProt P85037)
active: [5] -1.33
inactive: [1] 0.497 | [2] 0.201 | [3] 0.38 | [4] 0.096 | entinostat 0 | vorinostat -0.15 | citarinostat 0.023 | silmitasertib 0.512 | [6] -0.031

FYB1 isoform 3 (UniProt O15117)
Sequence of UniProt O15117 (O15117 whole entry, looked up): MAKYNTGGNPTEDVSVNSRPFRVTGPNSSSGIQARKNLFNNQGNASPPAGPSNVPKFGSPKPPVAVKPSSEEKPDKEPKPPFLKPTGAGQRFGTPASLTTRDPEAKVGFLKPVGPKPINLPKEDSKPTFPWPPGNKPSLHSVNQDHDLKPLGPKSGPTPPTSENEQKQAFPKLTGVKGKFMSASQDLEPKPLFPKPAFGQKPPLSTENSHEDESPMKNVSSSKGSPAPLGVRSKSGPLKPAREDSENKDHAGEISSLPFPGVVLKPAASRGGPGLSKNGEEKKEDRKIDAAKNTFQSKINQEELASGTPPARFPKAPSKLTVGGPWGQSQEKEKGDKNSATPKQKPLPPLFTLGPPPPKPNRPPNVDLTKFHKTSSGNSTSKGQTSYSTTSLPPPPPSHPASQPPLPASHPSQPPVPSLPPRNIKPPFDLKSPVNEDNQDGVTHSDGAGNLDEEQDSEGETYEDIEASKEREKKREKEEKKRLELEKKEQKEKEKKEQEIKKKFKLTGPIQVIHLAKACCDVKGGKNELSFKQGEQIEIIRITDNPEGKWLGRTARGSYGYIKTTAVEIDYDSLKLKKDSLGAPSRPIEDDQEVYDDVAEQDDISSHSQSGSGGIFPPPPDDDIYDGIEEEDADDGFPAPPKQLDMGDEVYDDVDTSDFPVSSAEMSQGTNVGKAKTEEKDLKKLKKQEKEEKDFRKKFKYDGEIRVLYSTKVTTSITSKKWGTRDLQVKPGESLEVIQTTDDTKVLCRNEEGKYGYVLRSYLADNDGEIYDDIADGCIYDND
inactive: [1] -0.045 | [2] 0.007 | [3] 0.017 | [4] 0.02 | entinostat 0.025 | vorinostat -0.02 | citarinostat 0.093 | silmitasertib -0.097 | [5] -0.037 | [6] -0.002

GSTO1 (UniProt P78417)
inactive: [1] -0.015 | [2] -0.002 | [3] 0.022 | [4] 0.001 | entinostat -0.022 | vorinostat 0.058 | citarinostat 0.039 | silmitasertib -0.047 | [5] 0.018 | [6] -0.022

GALNT4 (UniProt Q8N4A0)
active: [4] -1.32
inactive: [1] -0.013 | [2] -0.117 | [3] -0.072 | entinostat -0.064 | vorinostat 0.055 | citarinostat 0.009 | silmitasertib 0.003 | [5] 0.051 | [6] -0.064

FECH isoform 2 (UniProt P22830)
Sequence of UniProt P22830 (P22830 whole entry, looked up): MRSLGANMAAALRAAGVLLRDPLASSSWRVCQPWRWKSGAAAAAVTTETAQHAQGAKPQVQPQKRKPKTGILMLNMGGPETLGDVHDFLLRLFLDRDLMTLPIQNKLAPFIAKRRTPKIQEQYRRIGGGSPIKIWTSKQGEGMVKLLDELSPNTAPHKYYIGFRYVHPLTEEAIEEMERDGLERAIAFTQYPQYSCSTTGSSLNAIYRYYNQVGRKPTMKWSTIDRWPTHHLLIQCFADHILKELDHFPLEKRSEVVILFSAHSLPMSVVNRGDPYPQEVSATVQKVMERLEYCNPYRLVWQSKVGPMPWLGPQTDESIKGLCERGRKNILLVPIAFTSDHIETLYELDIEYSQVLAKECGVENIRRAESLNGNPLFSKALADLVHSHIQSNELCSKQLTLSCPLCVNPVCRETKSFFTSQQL
inactive: [1] -0.031 | [2] 0.171 | [3] 0.288 | [4] 0.021 | entinostat -0.01 | vorinostat -0.228 | citarinostat -0.031 | silmitasertib -0.035 | [5] 0 | [6] 0.38

GAB2 (UniProt Q9UQC2)
inactive: [1] -0.087 | [2] -0.268 | [3] -0.081 | [4] 0.018 | entinostat 0.127 | vorinostat 0.151 | citarinostat 0.182 | silmitasertib -0.175 | [5] -0.095 | [6] -0.21

GCSH (UniProt P23434)
inactive: [1] 0.027 | [2] 0.037 | [3] 0.073 | [4] 0.027 | entinostat -0.049 | vorinostat 0.057 | citarinostat 0.022 | silmitasertib 0.193 | [5] -0.144 | [6] -0.04

GTF3C5 isoform 3 (UniProt Q9Y5Q8)
Sequence of UniProt Q9Y5Q8 (Q9Y5Q8 whole entry, looked up): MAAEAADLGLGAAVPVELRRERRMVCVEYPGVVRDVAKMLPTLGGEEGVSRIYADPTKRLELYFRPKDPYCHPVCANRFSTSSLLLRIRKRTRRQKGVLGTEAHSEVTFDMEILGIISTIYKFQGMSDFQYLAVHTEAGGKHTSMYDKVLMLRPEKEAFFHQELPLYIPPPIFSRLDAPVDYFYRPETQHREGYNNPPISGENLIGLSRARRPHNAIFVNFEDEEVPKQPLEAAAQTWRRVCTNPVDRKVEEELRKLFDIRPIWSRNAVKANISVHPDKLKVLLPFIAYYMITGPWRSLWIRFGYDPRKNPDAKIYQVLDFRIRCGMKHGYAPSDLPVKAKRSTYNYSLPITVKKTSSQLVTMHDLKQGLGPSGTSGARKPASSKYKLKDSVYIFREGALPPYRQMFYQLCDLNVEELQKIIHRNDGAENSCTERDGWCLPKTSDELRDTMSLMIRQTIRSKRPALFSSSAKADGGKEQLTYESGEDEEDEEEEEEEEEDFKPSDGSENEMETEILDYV
inactive: [1] -0.028 | [2] 0.211 | [3] -0.054 | [4] -0.051 | entinostat 0.046 | vorinostat 0.072 | citarinostat -0.074 | silmitasertib -0.034 | [5] 0.042 | [6] 0.013

GLA (UniProt P06280)
inactive: [1] 0.04 | [2] -0.049 | [3] -0.143 | [4] -0.066 | entinostat -0.034 | vorinostat 0.056 | citarinostat 0.027 | silmitasertib -0.03 | [5] -0.036 | [6] 0.029

FBXO7 (UniProt Q9Y3I1)
inactive: [1] 0.061 | [2] -0.052 | [3] -0.077 | [4] -0.044 | entinostat 0.038 | vorinostat 0.097 | citarinostat 0.013 | silmitasertib 0.031 | [5] -0.026 | [6] -0.052

GPKOW (UniProt Q92917)
Sequence of UniProt Q92917 (Q92917 whole entry, looked up): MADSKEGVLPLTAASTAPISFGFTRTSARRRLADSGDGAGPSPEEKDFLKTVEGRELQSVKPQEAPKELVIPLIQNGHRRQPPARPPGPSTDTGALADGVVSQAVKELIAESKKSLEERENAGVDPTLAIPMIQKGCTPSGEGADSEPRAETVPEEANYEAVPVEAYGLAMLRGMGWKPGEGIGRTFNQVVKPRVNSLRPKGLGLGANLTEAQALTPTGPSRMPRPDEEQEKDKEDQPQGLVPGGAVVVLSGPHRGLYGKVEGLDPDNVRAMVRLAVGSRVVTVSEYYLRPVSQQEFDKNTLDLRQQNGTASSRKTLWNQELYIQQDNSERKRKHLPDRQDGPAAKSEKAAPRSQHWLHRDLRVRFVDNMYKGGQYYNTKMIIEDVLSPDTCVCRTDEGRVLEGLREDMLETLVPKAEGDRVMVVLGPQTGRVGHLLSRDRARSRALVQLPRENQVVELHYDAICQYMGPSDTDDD
inactive: [1] -0.014 | [2] 0 | [3] -0.096 | [4] -0.216 | entinostat 0.042 | vorinostat 0.122 | citarinostat 0.048 | silmitasertib -0.078 | [5] -0.061 | [6] -0.01
